The results in this text go back to PubChem BioAssay.

Results filed as inconclusive are left out. Calls of active or inactive are those of the source.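 The calls were made as follows, unless noted: active = Her2 level under about 52% in both replicate screens, with viability over 70% of control (limit read from the data); inconclusive = Her2 under the limit in one screen only, or viability under 70%; inactive = Her2 level above the set limit.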

Assay [1] can be described thus: reducers of endogenous Her2 protein level, primary screen, SKBR3 breast tumor cells, AlphaScreen, ATP viability (AID 461).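 As to Her2 level: lower value means less Her2 protein in the cells.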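 As to viability: percent of carrier control wells set as 100% viability.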 As to conditions: 18-24 h, measured here: SKBR3 viability, ATP luminescence, at 10 µM.
In assay [2] the target is Receptor tyrosine-protein kinase erbB-2 (Homo sapiens) (UniProt P04626). The assay is described as above. As to conditions: 18-24 h, at 10 µM, stronger effect = lower value.
The nature of assay [3]: SK-BR-3 cell growth inhibitors, pilot screen, 24 h, human (AID 572;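 active = viability at or below 10% of carrier control in both of two separate runs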;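 also: compound exposure lasted between 18 and 24 h rather than exactly 24 h; 100% = carrier-treated control wells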). As to conditions: SK-BR-3 viability, CellTiter-Glo luminescence, at 10 µM, stronger effect = lower value.
A short description of assay [4]: HUVEC growth inhibition – cell-based, human, primary screen (AID 575;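 active = viability at or below 30% in both replicate assays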;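 also: 100% = median of untreated cell wells with 0.1% DMSO on each plate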). As to conditions: HUVEC proliferation, CellTiter-Glo luminescence, 72 h; at 10 µM; stronger effect = lower value.
The nature of assay [5]: growth inhibitors of H69AR lung tumor, primary screen, human, duplicate replicates (AID 580;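 active = viability at or under a set limit in both replicates, limit being median viability minus 3 SD, cut at about 48% in these data, passing the limit was not always enough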;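 also: 100% = mean luminescence of untreated wells and 0% = no signal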). As to conditions: H69AR lung tumor cells viability, ATP luminescence, 72 h; at 10 µM; stronger effect = lower value.
Assay [6] is described as follows: reversal of MRP1-mediated doxorubicin resistance, pilot screen, H69AR cells, doxorubicin co-treatment (AID 601;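 active = viability loss from added drug above about 55%, and viability with drug at most 40%, in both replicates, limit read from the data, passing the limit was not always enough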). As to conditions: CellTiter-Glo, 72 h, at 10 µM; for differential viability (reversal): stronger effect = higher value.
Assay [7] is described as follows: 384-well plate pilot, post-Golgi transport modulator project, inhibition of yeast transport mutant growth (AID 636; in the data active = inhibition above about 31%). As to conditions: absorbance 615 nm, about 18 h, stronger effect = higher value.
Assay [8] can be described thus: growth suppression of yeast trafficking mutant, preliminary HTS, modulators of trafficking downstream of Golgi apparatus project, 1536-format plate, OD 615 nm (AID 637; in the data active = inhibition above about 30%). As to conditions: yeast transport mutant growth, absorbance 615 nm, 18 h; stronger effect = higher value.
Assay [9] can be described thus: OD615 S. cerevisiae growth inhibition, permissive medium, pilot counter-assay, permissive growth control for S. cerevisiae lifespan shortening project (AID 705;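 active = growth inhibition above 25% in both replicates, a cutoff set 3 SD above the mean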). As to conditions: OD615, 24 h, at 10 µM, stronger effect = higher value.
Assay [10] in a line: Restrictive medium S. cerevisiae growth inhibition, OD615, pilot screen of yeast lifespan reduction project, restrictive growth control (AID 706;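 active = growth inhibition above a set limit, 3 SD over mean compound inhibition, in both replicates, cut at about 43% in these data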;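 also: modified DeaD lifespan yeast strain shifted to restrictive glucose medium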). As to conditions: OD615, 48 h, at 10 µM, stronger effect = higher value.
Assay [11] is described as follows: viability gain of MRP-1-high H69AR cells under doxorubicin, pilot screen, MRP-1 activator project, CellTiter-Glo, duplicate (AID 807;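 active = viability increase at or above a cutoff of the median across tested compounds plus 3 SD, cut at about 8.5% in these data, passing the limit was not always enough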;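 also: compound pretreatment 18-22 h then 72 h combined with doxorubicin; 0% = doxorubicin alone and 100% = vehicle without doxorubicin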). As to conditions: H69AR viability with doxorubicin, CellTiter-Glo luminescence; at 10 µM; stronger effect = higher value.
Assay [12] in a line: growth suppression of beta-catenin knockout HCT116, pilot screen, human colon tumor cells (AID 823;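 active = cell viability at or below a set limit in both duplicate runs, the limit being the all-compound median minus 4 SD, cut at about 23% in these data, passing the limit was not always enough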;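 also: 0% = wells killed by 20 µM Hyamine and 100% = untreated DMSO cell wells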). As to conditions: CellTiter-Glo, 60 h, at 10 µM, stronger effect = lower value.
Assay [13] is described as follows: growth suppression of PTEN-deleted HCT116, pilot screen, cell-based, HCT116 clonal line, CellTiter-Glo (AID 824;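 active = viability at or below 27.92% in each of two runs, the all-compound median minus 4 SD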;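 also: 0% = 20 µM Hyamine control and 100% = vehicle cell control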). As to conditions: 60 h, at 10 µM, stronger effect = lower value.
Assay [14] in a line: inhibitors of the yeast RAM network, pilot screen, dse1pr::URA3 reporter, 5-FOA selection (AID 869;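 active = inhibition over a set limit, the all-compound mean plus 3 SD, in both replicate runs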;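 also: 0% = DMSO wells with no growth and 100% = 10 µM 1-NA-PP1 with full growth; RAM network block rescues cells from 5-FOA so hits raise OD615 growth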). As to conditions: S. cerevisiae dse1pr::URA3 5-FOA growth, OD615, 2 d; at 10 µM; stronger effect = higher value; strain carries analog-sensitive mutant Cbk1 kinase.
A short description of assay [15]: RAM signaling pathway blockade in yeast – S. cerevisiae, Pdr1DBD-CYC8 efflux-inhibited sensitized strain, primary screen (AID 1298;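 active = RAM network inhibition above 8.4% in each of two replicates, 3 SD over the compound average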;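 also: 0% = DMSO untreated cells without growth and 100% = 10 µM 1-NA-PP1 full growth; higher means more yeast growth rescued from 5-FOA killing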). As to conditions: S. cerevisiae cbk1-as DSE1-URA3 strain, 5-FOA growth OD615, 2 d; at 50 µM; stronger effect = higher value.
Where [16] appears, read: H69AR cells + 2 uM doxorubicin, measured here: viability with 2 uM doxorubicin, stronger effect = lower value.
The mark [17] stands for this setting: H69AR cells, compound alone cytotoxicity.

Receptor tyrosine-protein kinase erbB-2 (Homo sapiens), sequence (P04626 whole entry, looked up): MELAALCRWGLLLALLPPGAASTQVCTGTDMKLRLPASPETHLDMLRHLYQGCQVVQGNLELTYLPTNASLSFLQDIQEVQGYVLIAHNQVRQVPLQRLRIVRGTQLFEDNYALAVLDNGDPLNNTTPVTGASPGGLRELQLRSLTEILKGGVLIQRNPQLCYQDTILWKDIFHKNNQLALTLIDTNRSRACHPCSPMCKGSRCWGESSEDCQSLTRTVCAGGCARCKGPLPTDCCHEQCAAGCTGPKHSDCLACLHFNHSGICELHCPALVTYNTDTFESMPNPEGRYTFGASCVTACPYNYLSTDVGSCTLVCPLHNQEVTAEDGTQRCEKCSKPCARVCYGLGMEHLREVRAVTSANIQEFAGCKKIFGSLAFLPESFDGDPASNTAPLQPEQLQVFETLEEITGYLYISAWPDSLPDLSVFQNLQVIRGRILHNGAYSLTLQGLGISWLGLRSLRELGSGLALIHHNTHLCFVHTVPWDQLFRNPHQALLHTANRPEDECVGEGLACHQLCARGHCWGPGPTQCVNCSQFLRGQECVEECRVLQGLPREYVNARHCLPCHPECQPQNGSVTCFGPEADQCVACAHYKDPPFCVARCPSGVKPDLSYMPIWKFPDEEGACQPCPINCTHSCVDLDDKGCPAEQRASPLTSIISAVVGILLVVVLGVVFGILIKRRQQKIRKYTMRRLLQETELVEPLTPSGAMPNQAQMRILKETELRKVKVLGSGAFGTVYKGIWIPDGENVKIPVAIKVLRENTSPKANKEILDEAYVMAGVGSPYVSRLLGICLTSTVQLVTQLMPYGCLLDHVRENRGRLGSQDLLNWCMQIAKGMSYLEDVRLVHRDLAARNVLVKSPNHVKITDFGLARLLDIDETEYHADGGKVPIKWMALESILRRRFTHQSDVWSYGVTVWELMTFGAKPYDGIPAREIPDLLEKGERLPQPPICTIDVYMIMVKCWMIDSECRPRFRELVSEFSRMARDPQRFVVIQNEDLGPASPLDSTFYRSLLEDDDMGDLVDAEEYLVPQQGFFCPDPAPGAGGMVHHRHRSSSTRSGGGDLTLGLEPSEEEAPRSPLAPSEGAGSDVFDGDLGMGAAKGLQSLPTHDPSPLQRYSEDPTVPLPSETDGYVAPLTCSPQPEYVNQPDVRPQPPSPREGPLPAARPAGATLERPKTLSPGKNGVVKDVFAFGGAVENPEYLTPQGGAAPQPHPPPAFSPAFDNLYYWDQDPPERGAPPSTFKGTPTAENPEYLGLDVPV

Regarding `CCCCn1c(CNC(=O)CCC)nc2ccccc21`, the viability is 116% in [1]; 116% (inactive) in assay [3]; 87.8% (inactive) in assay [4]; 91.8% (inactive) in [5]; 87.9% in assay [6] (setting [16]); 91.8% in assay [6] (setting [17]). Moreover, the viability was 104% (inactive) in [12] and 100% (inactive) in assay [13]. The Her2 level in [2] is 102% (inactive). Besides, in [6] (H69AR cells + 2 uM doxorubicin), the differential viability (reversal) was 3.83% (inactive). Also, the figures for the inhibition in assay [7], in assay [8] and in assay [14] were -5.2% (inactive), -4.67% (inactive) and -0.485% (inactive), respectively. Further, the growth inhibition is -9.17% (inactive) in assay [9] and -13.8% (inactive) in assay [10]. Further, the viability increase in assay [11] is -2.97% (inactive). In addition, the RAM network inhibition in [15] is 1.51% (inactive).
Take `Cc1nnc(SCC(=O)Nc2c(Cl)cccc2Cl)[nH]c1=O`: the viability in assay [1] is 104%; in [3], 104% (inactive); in assay [4], 99.1% (inactive); in [5], 93.9% (inactive); in [6] (setting [16]) it was 93.3%; in assay [6] (setting [17]) it was 93.9%. The figures for the viability in assay [12] and in assay [13] were 98.7% (inactive) and 104% (inactive), respectively. In addition, the Her2 level in [2] is 101% (inactive). The differential viability (reversal) in assay [6] (H69AR cells + 2 uM doxorubicin) is 0.52% (inactive). Further, the inhibition in [7] is -3.73% (inactive); in assay [8] it was -2.17% (inactive); in [14], 1.54% (inactive). Moreover, the growth inhibition in [9] is -7.89% (inactive); in [10], 7.47% (inactive). Further, the viability increase in [11] is 0.15% (inactive). Also, in assay [15], the RAM network inhibition was 4.64% (inactive).
On to `Cc1ccc(-n2ncc3c(=O)[nH]c(SC(C)C)nc32)cc1`, for which the viability in [1] was 93%; in [3], 93% (inactive); in assay [4], 84.9% (inactive); in assay [5] it was 80.1% (inactive); in [6] (setting [16]) it was 68.7%; in assay [6] (setting [17]) it was 80.1%. Moreover, the figures for the viability in assay [12] and in assay [13] were 98.4% (inactive) and 87.4% (inactive), respectively. In assay [2], the Her2 level is 104% (inactive). Moreover, the differential viability (reversal) in [6] (H69AR cells + 2 uM doxorubicin) is 11.3% (inactive). The figures for the inhibition in [7], in assay [8] and in assay [14] were -4.4% (inactive), -6% (inactive) and 3.35% (inactive), respectively. The results for the growth inhibition in assay [9] and in [10] were -3.77% (inactive) and -5.77% (inactive), respectively. Further, the viability increase in assay [11] is -3.9% (inactive). Further, the RAM network inhibition in assay [15] was 4.11% (inactive).
As for `CC(=O)OC1c2ccccc2C(=O)N1Cc1ccccc1Cl` (stereo not given), the viability is 93.5% in assay [1]; 93.5% (inactive) in [3]; 91.3% (inactive) in assay [4]; 88.5% (inactive) in assay [5]; 90.8% in assay [6] (setting [16]); 88.5% in assay [6] (setting [17]). Also, the results for the viability in assay [12] and in [13] were 74.6% (inactive) and 91.5% (inactive), respectively. In addition, the Her2 level in [2] is 92.5% (inactive). For the same compound, in assay [6] (H69AR cells + 2 uM doxorubicin), the differential viability (reversal) was -2.26% (inactive). Further, the inhibition was -5.87% (inactive) in [7], -4.83% (inactive) in [8] and 0.06% (inactive) in assay [14]. Besides, the growth inhibition in assay [9] is -1.57% (inactive); in assay [10], 5.51% (inactive). Further, the viability increase in assay [11] is -3.19% (inactive). Further, the RAM network inhibition in [15] was 5.73% (inactive).
Consider `CSc1nc2ccccc2c(=O)n1N`, for which the viability in assay [1] is 109%; in assay [3] it was 109% (inactive); in [4], 93.9% (inactive); in [5] it was 97.5% (inactive); in assay [6] (setting [16]), 93.1%; in [6] (setting [17]) it was 97.5%. Moreover, the values for the viability in assay [12] and in assay [13] were 92.2% (inactive) and 103% (inactive), respectively. The Her2 level in assay [2] is 94.5% (inactive). The differential viability (reversal) in [6] (H69AR cells + 2 uM doxorubicin) is 4.46% (inactive). For the same compound, the results for the inhibition in [7], in assay [8] and in [14] were -3.78% (inactive), -1.48% (inactive) and 1.75% (inactive), respectively. Further, the growth inhibition in [9] is -16.4% (inactive); in assay [10] it was 6.12% (inactive). The viability increase in assay [11] is -1.1% (inactive). Further, in [15], the RAM network inhibition is 4.29% (inactive).
